According to PubChem BioAssay AID1942 (Johns Hopkins Ion Channel Center, 2009):
About 580 (24%) of roughly 2,400 compounds were called active. Only a sample is shown. Unmarked numbers belong to inactive results.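 The calls were made as follows: active = activity change at or above the mean plus 3 SD of buffer wells without dofetilide, per plate; inactive = the rest.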

target: Potassium voltage-gated channel subfamily KQT member 2 (Rattus norvegicus) (UniProt O88943); assay: rat KCNQ2 channel activation by compounds alone, confirmation, counter-screen for hERG block protector project, cell-based, CHO, FluxOR thallium flux (AID 1942); details: CHO-KCNQ2 cells, FluxOR thallium flux fluorescence; at 10 µM; hits give high values;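 also: normalized value minus buffer-control mean plus three SD of buffer wells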
Sequence (O88943 whole entry, looked up): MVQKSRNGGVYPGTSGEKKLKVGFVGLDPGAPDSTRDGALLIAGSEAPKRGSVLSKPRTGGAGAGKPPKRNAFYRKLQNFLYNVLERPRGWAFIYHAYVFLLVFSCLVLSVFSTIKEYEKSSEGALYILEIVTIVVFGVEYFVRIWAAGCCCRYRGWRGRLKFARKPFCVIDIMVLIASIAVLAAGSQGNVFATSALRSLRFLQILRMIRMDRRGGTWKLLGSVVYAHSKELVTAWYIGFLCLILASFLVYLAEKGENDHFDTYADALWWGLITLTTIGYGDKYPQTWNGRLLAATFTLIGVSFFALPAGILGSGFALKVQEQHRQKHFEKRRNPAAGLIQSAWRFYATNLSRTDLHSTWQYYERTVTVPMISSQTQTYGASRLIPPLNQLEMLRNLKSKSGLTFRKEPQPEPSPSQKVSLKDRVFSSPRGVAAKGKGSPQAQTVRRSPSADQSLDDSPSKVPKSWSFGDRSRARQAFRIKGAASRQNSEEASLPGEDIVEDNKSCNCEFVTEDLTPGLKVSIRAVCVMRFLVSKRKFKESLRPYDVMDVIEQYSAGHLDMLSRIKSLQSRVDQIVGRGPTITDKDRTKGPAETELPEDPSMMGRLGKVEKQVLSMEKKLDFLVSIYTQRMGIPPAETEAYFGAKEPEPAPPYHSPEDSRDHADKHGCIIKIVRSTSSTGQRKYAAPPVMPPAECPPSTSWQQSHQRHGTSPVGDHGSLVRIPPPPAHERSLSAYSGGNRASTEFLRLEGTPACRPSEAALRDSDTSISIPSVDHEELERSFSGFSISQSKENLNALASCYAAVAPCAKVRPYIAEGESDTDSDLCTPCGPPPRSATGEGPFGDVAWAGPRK

SMILES	activity change, less the hit threshold
O=C(Nc1nnc(-c2ccccc2)o1)c1ccc(Cl)cc1	-17.9%
O=C(NC(=S)N1CCc2ccccc21)c1ccco1	0.6% (active)
O=C(CCNC(=O)C1CCN(S(=O)(=O)c2ccc(F)cc2)CC1)NCc1ccc(Cl)cc1	-18.1%
COc1ccccc1N=Nc1ccc(O)c2ncccc12	15.6% (active)
CCc1cc2cc(C)cc(C)c2[nH]c1=S	2.1% (active)
CCCCCOCC1CC(C/C(C)=N/Nc2nc(-c3ccccc3)cs2)C(=O)O1 (configuration not stated)	-18.7%
O=C(CSc1nnc(SCc2ccccc2)s1)N/N=C/c1ccc(Cl)cc1Cl	-22.9%
CCC(C)c1ccccc1NC(=O)C(C)NCCN(C)C (configuration not stated)	-17.2%
CC(C)OC(=O)c1c(NS(=O)(=O)c2ccccc2)sc2c1CCCC2	9.1% (active)
COc1ccc(C(=O)CC(=O)C(=O)Nc2ccc(C)cc2Cl)cc1	10.2% (active)
S=c1[nH]nc(Nc2ccc(Cl)cc2)s1	-19.3%
Cc1onc(-c2ccccc2)c1C(=O)NC(=S)Nc1sc2c(c1C#N)CCC(C)C2 (configuration not stated)	-3.3%
O=C(CSc1nc2ccccc2o1)NCc1n[nH]c(=O)c2ccccc12	-12.3%
CC(NC(=O)c1ccc(Br)cc1)c1ccc2c(c1)CCCC2 (configuration not stated)	33.3% (active)
OC(CCN1CCOCC1)c1ccccc1 (configuration not stated)	-33.4%
S=C(N/N=C/c1ccc(Cl)cc1)N1CCOCC1	-26.9%
CCOC(=O)c1cc2c(nc1NC(=S)NCc1ccccc1)CCCC2	-13.9%
COc1ccc(C(CC(=O)O)NC(=O)C(c2ccccc2)c2ccccc2)cc1 (configuration not stated)	-23.8%
O=c1c2ccccc2[nH]c(=S)n1C1CCCCC1	-15.1%
CC(C)(C)SCCNC(=O)CN1C(=O)c2ccccc2S1(=O)=O	-13.2%
CC(C1CC2CCC1C2)n1c(-c2cccs2)n[nH]c1=S (configuration not stated)	-7.9%
COc1ccc(Br)cc1CNc1ccccc1	-21.6%
S=c1nc(-c2ccccc2)[nH]n1-c1ccccc1	51.8% (active)
CC(NC(=O)NC1CCCCC1)c1ccccc1 (configuration not stated)	26.3% (active)
O=C(NCc1cccnc1)Nc1ccc2c(c1)OCO2	-26%

SMILES	activity change, less the hit threshold
O=[N+]([O-])c1cccc(NC(=S)Nc2nc(-c3ccccc3Cl)cs2)c1	-7.3%
CC(C)(C)c1ccc(C(=O)NC(=S)N2CCCCCC2)cc1	18.8% (active)
CCc1nnc(NC(=O)COc2ccc([N+](=O)[O-])cc2)s1	-12.5%
S=c1nc(-c2ccccc2)c(-c2ccccc2)n[nH]1	-18.5%
CCOc1ccc(NC(=O)C2C(C(=O)O)C3(Cl)C(Cl)=C(Cl)C2(Cl)C3(Cl)Cl)cc1 (configuration not stated)	-15.5%
Cc1ccc(C(=O)NC2CCC(C)CC2)o1 (configuration not stated)	-20.7%
O=c1c(O)c(-c2cccs2)oc2ccc(Cl)cc12	111% (active)
COc1cc(S(=O)(=O)n2cnc(C)c2)ccc1Cl	-21.2%
C=CCn1c(=S)[nH]c2ccc(Br)cc2c1=O	12.4% (active)
COc1cc(OC)cc(C(=O)NNC(=O)C(=O)Nc2cc(OC)c(Cl)cc2OC)c1	49.6% (active)
COc1cc(/C=C/C(=O)N[C@@H](Cc2c[nH]c3ccccc23)C(=O)O)ccc1O	-15.9%
CCC(C)NC(=O)c1c(-c2cc(Cl)c(OC)c(Cl)c2)noc1C (configuration not stated)	-12.6%
O=C(O)c1cccc2cc(-c3ccccc3)oc(=O)c12	-17.7%
C=CCN(CC=C)C(=S)NC(=O)/C=C/c1ccc(OC)cc1	-0.6%
O=C(NCc1ccccc1)C(=O)Nc1nc(C23CC4CC(CC(C4)C2)C3)cs1	-21.1%
CCn1cc(CCC(=O)NCc2cccc(OC)c2OC)c2ccccc21	-13%
Cc1cc(C)cc(-n2c(C)cc(/C=N/NC(=O)CN(c3c(C)cccc3C)S(C)(=O)=O)c2C)c1	-19.4%
Cc1ccc(-c2nnn(CC(=O)N(CC3CCCO3)C(C(=O)NC3CCCC3)c3ccc(O)cc3)n2)o1 (configuration not stated)	-15.8%
c1ccc(-c2csc(Nc3ccc4c(c3)OCCO4)n2)cc1	-20.3%
O=C(N/N=C/c1cc([N+](=O)[O-])ccc1O)c1ccc(COc2ccc3c(c2)CCC3)o1	-47.5%
CSc1nc2c(c(=O)[nH]1)C(c1ccccc1Cl)CC(=O)N2 (configuration not stated)	-20.4%
N#Cc1c2n(c3c(=O)n(Cc4ccc(Cl)cc4)cnc13)CCCC2	-19.7%
CCSc1nnc(NC(=O)CC(C)C)s1	-11.1%
COc1ccc(-c2cc(C(=O)N3CCCC3)no2)cc1OC	2.6% (active)
O=C(O)c1sccc1OCc1ccccc1	-0.9%

SMILES	activity change, less the hit threshold
NS(=O)(=O)c1ccc(Sc2ccc3c(c2)CCC3)nc1	-2.7%
COc1ccccc1NC(=O)C(=O)NNC(=O)c1ccco1	24.1% (active)
COc1ccc(Cc2c(O)nc(SCC(C)C)[nH]c2=O)cc1	-20.7%
COc1cccc(C(=O)NNC(=O)C(=O)Nc2ccc(C)c(Cl)c2)c1	66.8% (active)
CCCn1c(SCC(=O)N2CCN(C(C)=O)CC2)nc2sc3c(c2c1=O)CCC3	29.6% (active)
Cn1c(=O)c(Sc2ccccc2)c(O)c2ccccc21	-8.1%
c1ccc(Oc2cccc(OCCn3cncn3)c2)cc1	-14.9%
Cc1cccc(NC(=O)C(=O)NNC(=O)c2ccc(C(C)(C)C)cc2)c1	110% (active)
COc1ccc(C(=O)CNc2ccccc2C#N)cc1	-15%
O=C1C2C3C=CC(C4CC34)C2C(=O)N1/N=C/c1ccc(-c2ccc(F)cc2[N+](=O)[O-])o1 (configuration not stated)	-20.9%
CCOC(=O)C1=C(O)/C(=C/c2ccc(OCC(=O)O)c(OC)c2)SC1=Nc1ccc(OCC)cc1	-27.2%
O=C1c2ccccc2C(=O)N1CCc1nc(-c2ccccn2)no1	-15.6%
CCOC(=O)c1cccc(C(=O)Nc2nc3ccc(OC)cc3s2)n1	-15.8%
COC(=O)c1c(NC(=O)CN2CCOCC2)sc2c1CCC(C)C2 (configuration not stated)	-9.9%
O=C(CCc1ccccc1)Nc1nccs1	-23.4%
Fc1cccc2sc(Nc3nc4c(F)cccc4s3)nc12	0.7% (active)
C/C(=N/NC(=S)Nc1cccc(C)c1)c1cccc([N+](=O)[O-])c1	-13.2%
O=C(Nc1ccc(Oc2cccnc2)cc1)c1cccc([N+](=O)[O-])c1	-14.1%
CCC(C)(C)NC(=O)c1ccc(Sc2nncn2C)c([N+](=O)[O-])c1	-20.1%
O=c1c2cc(Br)ccc2nc(-c2ccccc2)n1O	36.9% (active)
COc1cccc(C(=O)NNC(=O)C(=O)Nc2cccc3ccccc23)c1	59.7% (active)
Fc1ccc2c(c1)C(c1ccncc1)=NNC(c1cccnc1)=N2	-6.5%
COC(=O)c1sccc1NC(=O)CSc1ccccc1NS(=O)(=O)c1cc(Cl)ccc1Cl	-17%
CCCNC(=O)N(C)c1nncnc1C(=O)NC	-17.3%
O=c1c(-c2cccc3ccccc23)[n+]([O-])c2ccccc2n1O	5.6% (active)

SMILES	activity change, less the hit threshold
CCOC(=O)c1cnc(-n2nc(C)cc2C)nc1Nc1cccc(C(=O)O)c1	-13.4%
O=c1c(-c2ccccc2)[n+]([O-])c2ccccc2n1O	-16.2%
COC(=O)CCn1[nH]c(=O)c2ccccc2c1=O	-15.8%
Cn1c(CNC(=O)c2ccccc2F)nnc1SCc1nc2ccccc2c(=O)[nH]1	-4.7%
Cc1cc(=S)nc(-c2ccccn2)[nH]1	-4.4%
CCOC(=O)c1ccc(NC(=O)Cn2nnc(-c3ccccc3)n2)cc1	-26.4%
CC(C)(C)NC(=O)CN(C(=O)CS(=O)CC(=O)Nc1ccc(F)cc1)c1cccc(F)c1 (configuration not stated)	-11.2%
Cn1cc(CCC(=O)N2CCCC(Nc3ccc(F)cc3)C2)cn1 (configuration not stated)	-23.8%
O=[N+]([O-])c1cccc(/C=C/c2nc(C=Nc3ccccc3)c(O)o2)c1	-18.2%
CN1CCN(c2nnc(-c3cccs3)c3ccccc23)CC1	-26.6%
COc1cccc(C(=O)NNC(=O)C(=O)Nc2ccc(C)cc2)c1	78.3% (active)
COc1ccc(C(=O)NC(=S)N2CCC(C)CC2)cc1Br	51% (active)
O=c1c2ccccc2nc(-c2ccccc2)n1O	-9.4%
COc1cc(NC(=O)c2cc(-c3cccnc3)nc3ccc(C)cc23)c(OC)cc1Cl	-13.9%
O=C(NCC1CCCCC1)c1cccnc1Cl	-17.7%
O=C(/C=C/c1ccccc1)Nc1ccc(C(=O)N2CCCCC2)cc1	-11.4%
O=c1oc2cc(OCCO)ccc2c2c1CCCC2	-17.1%
CCOc1ccccc1NC(=O)C(=O)CC(=O)c1ccc(OC)cc1	-5.2%
O=C(O)CSCc1c(F)cccc1Cl	-31.3%
CC(CCc1ccccc1)NC(=S)NC(=O)c1ccco1 (configuration not stated)	15.2% (active)
Cc1nn(C)c(C(=O)NC(=S)Nc2ccc([N+](=O)[O-])cc2)c1Cl	7.5% (active)
O=C(NC(=S)Nc1ncc(Br)cc1Br)c1ccccc1	-0.7%
